SSB-PriA inh: blocks PriA binding to SSB C-terminal tail | AlphaScreen SSBct-PriA binding, biotinylated peptide | inhibition, % at 33 µM | 430,000 compounds, 0.6% hits | AID 1272365; in the data active = inhibition mostly above about 37%, no sharp cut-off; inactive = mostly below about 20%
PrPC TRFRET: inhibitors of human cell surface prion protein PrPC | P04156 | TR-FRET read-out | inhibition, % at 13.8 µM | 370,000 compounds, 0.43% hits | AID 720596; in the data active = inhibition above about 24%
PrP UTR inh: inhibition of PrP 5' UTR reporter expression | 340,000 compounds, 0.35% hits | cell-based PrP 5' UTR mRNA reporter, plate reader | inhibition, % (no concentration beside the values); in the data active = inhibition above about 52%
3CLpro inhibitor: SARS-CoV 3CLpro protease inhibition. inhibition, % at 6 µM. AID 1706. 290,000 compounds, 0.14% hits. recombinant SARS-CoV 3CLpro, quenched FRET peptide cleavage; in the data active = inhibition above about 12%
BJeLR lethal: BJeLR cell viability loss; AID 1554; 300,000 compounds, 0.17% hits; inhibition, % (no concentration beside the values); BJeLR (HRASV12) viability, CellTiter-Glo ATP luminescence, 48 h; in the data active = inhibition above about 50%
PrPC confirm: cell surface PrPC inhibition, TR-FRET confirmation | shares compounds with PrPC TRFRET | cell surface PrPC level | inhibition, % at 13.8 µM | 1,500 compounds, 65% hits | AID 743200; in the data active = inhibition above about 25%
LD9 tox: LD9 cell cytotoxicity, PrPc inhibitor counter-screen | shares compounds with PrPC TRFRET | LD9 cells cytotoxicity, luminescence viability | inhibition, % at 13.8 µM | 1,500 compounds, 29% hits | AID 743201; in the data active = inhibition above about 9.5%
Numbers stand for hits; i = inactive; nt = no result given. Compounds with a hit are over-represented: about 1.2% of the library has one in this group of screens.

SMILES | SSB-PriA inh | PrPC TRFRET | PrP UTR inh | 3CLpro inhibitor | BJeLR lethal | PrPC confirm | LD9 tox
O=C(CSc1cccc2cccnc12)N/N=C/c1ccc(O)cc1 | i | i | nt | i | i | nt | nt
c1ccc(N2CCN(Cc3ccnc4ccccc34)CC2)cc1 | i | i | i | i | i | nt | nt
Cc1ccc(/C=N/Nc2nc3ccccc3[nH]2)s1 | nt | 27 | i | i | i | i | i
Cc1cccc(-n2c(C)cc(C=NNC(=O)c3cccc([N+](=O)[O-])c3C)c2C)c1 | i | nt | nt | nt | nt | nt | nt
CSc1cccc(NS(=O)(=O)c2ccc3c(c2)CCN3C(C)=O)c1 | i | 25.3 | i | i | i | i | 14.6
COc1ccc(C(=O)Nc2nnc(Cc3cccs3)s2)cc1OC | i | 65.4 | i | i | i | 36.2 | i
Cc1ccc(-c2csc(NC(=O)c3cccc(C)c3)c2C(=O)O)cc1 | i | 36 | i | nt | i | 50 | i
CCOc1ccc(OCCNS(=O)(=O)c2ccc(Cl)cc2)cc1 | i | nt | nt | nt | nt | nt | nt
N#C/C(=C\c1ccc(O)c(O)c1)C(=O)c1ccc(O)c(O)c1 | i | i | i | nt | nt | nt | nt
COC(=O)c1cc(Br)c(=O)n(-c2nccs2)c1 | i | 48.7 | i | i | i | 94.4 | i
CSc1nc2ccc(NC(=O)C3=COCCO3)cc2s1 | i | nt | nt | nt | nt | nt | nt
Cn1ccnc1SCC1CCN(C(=O)c2ccsc2)CC1 | i | nt | nt | nt | nt | nt | nt
COc1ccc(N(Cc2cc3cc(OC)ccc3[nH]c2=O)S(=O)(=O)c2ccc(NC(C)=O)cc2)cc1 | i | i | i | i | i | nt | nt
COc1ccc(CCNc2ncnc3c2oc2ccccc23)cc1OC | i | 26.9 | i | i | i | 27.2 | 20.2
CCN(CC)C(=O)COc1ccc(-c2c(C)sc(N)c2C(=O)OC)cc1 | i | nt | nt | nt | nt | nt | nt
COc1ccc(/C=C/C(=O)NCCN2CCOCC2)cc1OC | i | i | i | i | i | nt | nt
CCOc1ccc(NC(=O)CSc2nccn2C)cc1 | i | i | i | i | i | nt | nt
Cc1ccccc1OCC(O)CN1CCN(CCN2C(=O)c3cccc4cccc(c34)C2=O)CC1 (stereo not given) | i | i | i | i | i | nt | nt
O=C(CSc1ncnc2ccccc12)NCCCO | i | 36 | i | i | i | 32 | i
Cc1cc(NC2CCCCC2)nc2ccccc12 | i | 26 | i | i | i | i | i
Cc1ccc(NS(=O)(=O)c2ccc3c(c2)NC(=O)CCS3)cc1C | i | 24.7 | i | i | i | i | 27.3
COc1ccc(/C=C/C(=O)NCCn2c(C)cc3ccccc32)cc1OC | i | 63.8 | i | i | i | i | i
O=C(Nc1ccc2c(c1)OCO2)c1cc(C2CCCCN2S(=O)(=O)c2ccccc2)on1 (stereo not given) | nt | 47.2 | nt | nt | nt | 40.4 | i
Cc1cccc(/C=C(\c2nc3ccccc3[nH]2)S(=O)(=O)c2ccccc2)c1 | i | 25.0 | i | i | i | i | 21.8
COc1ccc(NC(=O)c2sc(=O)n(Cc3ccc(F)c(Cl)c3)c2C)cc1OC | nt | 29.6 | nt | nt | nt | i | i
SMILES | SSB-PriA inh | PrPC TRFRET | PrP UTR inh | 3CLpro inhibitor | BJeLR lethal | PrPC confirm | LD9 tox
C=CCn1c(=O)c2ccccc2n2c(SCC(N)=O)nnc12 | i | 35.8 | i | i | i | 35.5 | i
COc1ccccc1Oc1ccc(S(=O)(=O)NCc2ccc(C(=O)O)cc2)cc1 | i | nt | nt | nt | nt | nt | nt
O=c1[nH]c(=O)n(CCc2ccccc2)c(O)c1C=NN1CCOCC1 | i | nt | nt | nt | nt | nt | nt
CC1(Cc2ccc(Cl)c(Cl)c2)C(=O)Nc2ccc(S(=O)(=O)NC3CCCCC3)cc21 (stereo not given) | nt | i | nt | nt | nt | nt | nt
O=C(NC(=S)Nc1ccc(N2CCCC2)cc1)c1ccccc1[N+](=O)[O-] | i | i | i | i | i | nt | nt
CCC1CCCCN1CCCNC(=O)CC1Oc2ccccc2NC1=O (stereo not given) | i | i | i | i | i | nt | nt
COc1cc(C(=O)Nc2scc(-c3ccc(Br)cc3)c2C(=O)O)cc(OC)c1OC | i | 56 | i | i | i | 60 | i
CC1(Cc2cccc(F)c2)C(=O)Nc2ccc(S(=O)(=O)NC3CCCCC3)cc21 (stereo not given) | nt | 36 | nt | nt | nt | i | i
COC(=O)C1=C(C)N(CC(C)C)C(=S)NC1c1ccc(-c2ccccc2)cc1 (stereo not given) | nt | 25 | nt | nt | nt | i | i
Cc1cccc(C(O)c2ncc(-c3ccc(C(F)(F)F)cc3)[nH]2)c1C (stereo not given) | nt | 25.6 | nt | nt | nt | i | i
COc1cc(C2C(C#N)=C(N)Oc3n[nH]c(-c4ccncc4)c32)cc(OC)c1OC (stereo not given) | i | i | i | i | i | nt | nt
Cc1cccc[n+]1C1C(c2ccc([N+](=O)[O-])cc2)C(C#N)=C(C(=C=[N-])C#N)NC1(O)C1CC1 (stereo not given) | i | 39.3 | i | i | i | i | i
CCS(=O)(=O)NCCS(=O)(=O)N1CCN(c2ccccc2F)CC1 | i | nt | nt | nt | nt | nt | nt
O=[N+]([O-])c1ccc(N2CCOCC2)c2c1no[n+]2[O-] | nt | 28.6 | nt | nt | nt | 44.7 | 98.3
COc1ccc(OCC(=O)N/N=C(\C)CC(=O)Nc2ccc(OC)cc2[N+](=O)[O-])cc1 | nt | i | i | i | i | nt | nt
O=c1oc2cc(O)ccc2c2ccccc12 | i | 28.1 | i | i | i | 32.7 | i
Cc1ccc(-c2ccc(=O)n(CCCNC(=O)COc3ccccc3Cl)n2)cc1 | i | nt | nt | nt | nt | nt | nt
COc1ccc(-n2cnc3cc(NS(=O)(=O)c4ccc(C)cc4)ccc32)cc1 | nt | nt | i | i | nt | nt | nt
CNC(=O)COc1ccccc1C(=O)Nc1ccc2c(c1)oc1ccccc12 | i | 31 | i | i | i | 32 | i
C=CCN1C(=O)C(C)(C)COc2cc(NS(=O)(=O)Cc3ccc(F)cc3)ccc21 | i | nt | nt | nt | nt | nt | nt
COc1ccc(S(=O)(=O)C2CN(S(=O)(=O)c3cccnc3)C2)cc1 | i | nt | nt | nt | nt | nt | nt
CN(C)c1ccc(CC(=O)N2CCCC(c3cc(C(=O)Nc4ccc(F)c(Cl)c4)no3)C2)cc1 (stereo not given) | nt | 26.6 | nt | nt | nt | i | i
COc1ccc(NC(=O)CSc2ccc(-c3ccccn3)nn2)cc1 | i | nt | nt | nt | nt | nt | nt
Cc1[nH]nc(C(F)(F)F)c1N=NN1CCOCC1 | i | 31.1 | i | nt | nt | 40.3 | 64.7
Cc1nc2ccc(C(=O)N3CCC(N4CCCC4COCc4ccccc4)CC3)cc2s1 (stereo not given) | i | nt | nt | nt | nt | nt | nt
SMILES | SSB-PriA inh | PrPC TRFRET | PrP UTR inh | 3CLpro inhibitor | BJeLR lethal | PrPC confirm | LD9 tox
O=C(CC1SC(=NN=C2CCCCCC2)NC1=O)Nc1ccccc1F (stereo not given) | i | nt | nt | nt | nt | nt | nt
COc1ccc(C(=O)C[n+]2cc(Br)cc3ccccc32)cc1[N+](=O)[O-] | i | 27 | i | i | i | i | i
O=C(c1ccncc1)N1CCCC1CS(=O)(=O)c1ccccc1 (stereo not given) | i | nt | nt | nt | nt | nt | nt
Cc1ccc(NC(=O)NCCn2cnc(C)c(C)c2=O)cc1F | i | nt | nt | nt | nt | nt | nt
COc1ccc(C2=NN(C(=O)Cn3cnc4c(cnn4CCO)c3=O)C(c3ccc(F)cc3)C2)cc1 (stereo not given) | i | nt | nt | nt | nt | nt | nt
Cc1[nH]n(-c2cccc3ccccc23)c(=O)c1C=NNC(=O)c1cccc([N+](=O)[O-])c1 | i | nt | nt | nt | nt | nt | nt
NC(Cc1ccccc1)c1csc(NC(=O)Nc2ccccc2Oc2ccccc2)n1 (stereo not given) | nt | 25.0 | nt | nt | nt | 27.4 | i
Cc1noc(C)c1C(=O)NCc1ccccc1 | i | i | i | i | i | nt | nt
CCc1ccc(NC(=O)CN(C)S(=O)(=O)c2ccc3[nH]c(=O)oc3c2)cc1 | i | nt | i | i | i | nt | nt
